# Test results as given in the supplement of paper PMC10849652.
# The full data set covers some 8,800 targets. This sample favours those with a hit. About 0.5% of all pairs of compound and target were hits. Unmarked numbers belong to inactive results.
# What was measured:
# Assay in all cases: log2 fold change, soluble protein after heating vs DMSO (PISA); higher = thermal stabilisation; K562 lysate, 10 uM; active = over 0.2 and 3.5 SD of the protein, either way, in both replicates (recomputed)
# ibrutinib = compound: C=CC(=O)N1CCC[C@@H](n2nc(-c3ccc(Oc4ccccc4)cc3)c3c(N)ncnc32)C1 [ibrutinib]
# Method in brief: (§1)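 Pellets of K562 cells were dounce-homogenised in PBS pH 7.4 with 1 mM MgCl2, and the crude extract was held at 1 mg/mL protein for a 30 min treatment with 10 μM compound. Aliquots were heated for 3 min over 48°C-58°C and pooled before NP-40 was added to 0.5% at 4°C. The supernatant from 21,000xg for 90 min was quantified by TMTpro 16plex LC-MS/MS with channel sums equalised. Values are reported from duplicates as log-two fold change in thermal stability relative to solvent controls.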
# [1] = compound: CC(=O)c1cnc2ccc(-c3cc(Cl)c(O)c(Cl)c3)nc2c1N[C@H]1CC[C@H](CN(C)C)CC1
# Method in brief: as §1
# ralimetinib = compound: CC(C)(C)Cn1c(N)nc2ccc(-c3[nH]c(C(C)(C)C)nc3-c3ccc(F)cc3)nc21 [ralimetinib]
# Method in brief: as §1
# [2] = compound: CC(C)(O)CC(=O)NCCn1ccc2ncnc(Nc3ccc(Oc4cccc(C(F)(F)F)c4)c(Cl)c3)c21
# Method in brief: as §1
# [3] = compound: CC1=C(C(CC(=O)N1)C2=CC=C(C=C2)C(F)(F)F)C(=O)NC3=C(C=C4C(=C3)C=NN4)F
# Method in brief: as §1
# [4] = compound: CC1=C(C2=C(C=C1)C(=O)C3=CC=CC=C3N2CCCN)C
# Method in brief: as §1
# [5] = compound: CC1=C(C=C(C=C1)NC(=O)C2=CC(=CC=C2)N(C)C)NC(=O)C3=CC=C(C=C3)O
# Method in brief: as §1
# [6] = compound: CC1=CC=C(C=C1)SC2=C3C=C(SC3=CN=C2)C(=O)N
# Method in brief: as §1
# vemurafenib = compound: CCCS(=O)(=O)Nc1ccc(F)c(C(=O)c2c[nH]c3ncc(-c4ccc(Cl)cc4)cc23)c1F [vemurafenib]
# Method in brief: as §1
# [7] = compound: CCCS(=O)(=O)Nc1ccc(F)c(C(=O)c2c[nH]c3ncc(Cl)cc23)c1F
# Method in brief: as §1
# barasertib = compound: CCN(CCCOc1ccc2c(Nc3cc(CC(=O)Nc4cccc(F)c4)[nH]n3)ncnc2c1)CCOP(=O)(O)O [barasertib]
# Method in brief: as §1
# [8] = compound: CC[C@@H]1C(=O)N(C)c2cnc(Nc3ccc(C(=O)NC4CCN(C)CC4)cc3OC)nc2N1C1CCCC1
# Method in brief: as §1
# volasertib = compound: CC[C@@H]1C(=O)N(C)c2cnc(Nc3ccc(C(=O)N[C@H]4CC[C@H](N5CCN(CC6CC6)CC5)CC4)cc3OC)nc2N1C(C)C [volasertib]
# Method in brief: as §1
# [9] = compound: CCn1c(C(=O)N(C2CC2)C2CC2)cc2c3c(ncn3C)c(Nc3cc(C)n(C)n3)nc21
# Method in brief: as §1
# [10] = compound: CCn1cc(-c2ccnc3[nH]c(-c4cccc(CN(C)C)c4)cc23)c(-c2ccc(NC(=O)N(C)C)cc2)n1
# Method in brief: as §1
# [11] = compound: CN1CCC(CNc2ccc3ncc(-c4cccc(OC(F)(F)F)c4)n3n2)CC1
# Method in brief: as §1
# saracatinib = compound: CN1CCN(CCOc2cc(OC3CCOCC3)c3c(Nc4c(Cl)ccc5c4OCO5)ncnc3c2)CC1 [saracatinib]
# Method in brief: as §1
# [12] = compound: CC(C)C1=C2N=C(C=C(N2N=C1)NCC3=CC=CC=C3)NCCCCCCN
# Method in brief: as §1
# [13] = compound: CC1=C(C=C(C=C1)NC(=O)C2=CC(=CC=C2)C(C)(C)C#N)NC3=CC4=C(C=C3)N=CN(C4=O)C
# Method in brief: as §1
# sotrastaurin = compound: CN1CCN(c2nc(C3=C(c4c[nH]c5ccccc45)C(=O)NC3=O)c3ccccc3n2)CC1 [sotrastaurin]
# Method in brief: as §1
# UniProt Q8TAE6, sequence (Q8TAE6 whole entry, looked up): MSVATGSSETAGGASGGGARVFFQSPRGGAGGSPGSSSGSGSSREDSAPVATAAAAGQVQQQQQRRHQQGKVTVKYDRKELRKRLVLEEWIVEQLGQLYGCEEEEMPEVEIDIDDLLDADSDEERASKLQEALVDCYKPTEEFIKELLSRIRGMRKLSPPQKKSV
# UniProt Q15004, sequence (Q15004 whole entry, looked up): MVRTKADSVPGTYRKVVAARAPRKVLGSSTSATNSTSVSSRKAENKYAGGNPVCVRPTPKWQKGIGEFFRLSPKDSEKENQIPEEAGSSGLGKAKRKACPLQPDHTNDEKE
# UniProt P45877, sequence (P45877 whole entry, looked up): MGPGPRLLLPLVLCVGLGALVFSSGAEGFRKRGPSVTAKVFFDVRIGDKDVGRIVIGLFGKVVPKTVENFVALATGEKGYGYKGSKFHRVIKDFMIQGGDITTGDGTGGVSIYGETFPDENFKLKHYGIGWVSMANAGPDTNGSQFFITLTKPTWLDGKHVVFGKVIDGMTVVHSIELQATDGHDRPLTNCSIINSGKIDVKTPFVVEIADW
# UniProt Q9BRQ0, sequence (Q9BRQ0 whole entry, looked up): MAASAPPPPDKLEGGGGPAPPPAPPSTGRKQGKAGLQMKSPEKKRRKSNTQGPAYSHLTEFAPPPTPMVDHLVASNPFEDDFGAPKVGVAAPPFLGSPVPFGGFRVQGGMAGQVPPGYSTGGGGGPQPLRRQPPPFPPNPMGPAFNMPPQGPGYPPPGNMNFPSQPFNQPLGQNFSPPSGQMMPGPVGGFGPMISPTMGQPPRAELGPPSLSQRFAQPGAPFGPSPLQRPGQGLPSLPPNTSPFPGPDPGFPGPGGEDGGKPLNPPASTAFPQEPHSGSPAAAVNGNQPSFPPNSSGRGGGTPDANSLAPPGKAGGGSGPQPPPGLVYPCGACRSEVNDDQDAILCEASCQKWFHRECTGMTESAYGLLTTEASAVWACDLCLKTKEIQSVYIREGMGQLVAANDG
# UniProt O60237, sequence (O60237 whole entry, looked up): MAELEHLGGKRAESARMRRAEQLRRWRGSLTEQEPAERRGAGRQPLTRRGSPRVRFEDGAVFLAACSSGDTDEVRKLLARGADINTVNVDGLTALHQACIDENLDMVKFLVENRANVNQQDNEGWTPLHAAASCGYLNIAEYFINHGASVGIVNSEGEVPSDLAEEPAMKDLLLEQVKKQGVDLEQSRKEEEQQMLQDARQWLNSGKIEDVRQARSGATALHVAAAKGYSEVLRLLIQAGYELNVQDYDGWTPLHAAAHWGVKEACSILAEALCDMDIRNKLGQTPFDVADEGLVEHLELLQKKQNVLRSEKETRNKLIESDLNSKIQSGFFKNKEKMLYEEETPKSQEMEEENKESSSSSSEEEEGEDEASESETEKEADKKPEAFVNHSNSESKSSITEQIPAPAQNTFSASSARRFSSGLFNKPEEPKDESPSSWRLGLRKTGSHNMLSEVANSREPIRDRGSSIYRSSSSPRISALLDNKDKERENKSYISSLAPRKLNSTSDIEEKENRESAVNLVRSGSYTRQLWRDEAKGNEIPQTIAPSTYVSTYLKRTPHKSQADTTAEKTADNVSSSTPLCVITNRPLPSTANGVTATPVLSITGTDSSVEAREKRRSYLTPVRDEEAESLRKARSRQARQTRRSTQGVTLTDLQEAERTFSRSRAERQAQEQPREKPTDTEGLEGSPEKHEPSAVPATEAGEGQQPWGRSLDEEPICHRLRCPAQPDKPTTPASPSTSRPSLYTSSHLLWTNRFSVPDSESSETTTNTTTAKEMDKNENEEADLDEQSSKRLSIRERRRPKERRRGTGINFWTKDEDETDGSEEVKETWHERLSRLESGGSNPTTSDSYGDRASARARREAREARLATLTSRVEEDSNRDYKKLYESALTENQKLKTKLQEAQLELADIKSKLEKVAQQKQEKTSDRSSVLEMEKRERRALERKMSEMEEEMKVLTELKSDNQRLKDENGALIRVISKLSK
# UniProt P41247, sequence (P41247 whole entry, looked up): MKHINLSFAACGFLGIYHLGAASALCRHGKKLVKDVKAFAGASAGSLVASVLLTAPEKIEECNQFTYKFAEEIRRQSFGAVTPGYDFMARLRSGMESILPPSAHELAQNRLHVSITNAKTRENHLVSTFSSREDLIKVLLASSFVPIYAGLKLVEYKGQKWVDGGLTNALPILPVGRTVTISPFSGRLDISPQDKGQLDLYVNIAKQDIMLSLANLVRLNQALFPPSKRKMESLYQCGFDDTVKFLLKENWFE
# UniProt P78364, sequence (P78364 whole entry, looked up): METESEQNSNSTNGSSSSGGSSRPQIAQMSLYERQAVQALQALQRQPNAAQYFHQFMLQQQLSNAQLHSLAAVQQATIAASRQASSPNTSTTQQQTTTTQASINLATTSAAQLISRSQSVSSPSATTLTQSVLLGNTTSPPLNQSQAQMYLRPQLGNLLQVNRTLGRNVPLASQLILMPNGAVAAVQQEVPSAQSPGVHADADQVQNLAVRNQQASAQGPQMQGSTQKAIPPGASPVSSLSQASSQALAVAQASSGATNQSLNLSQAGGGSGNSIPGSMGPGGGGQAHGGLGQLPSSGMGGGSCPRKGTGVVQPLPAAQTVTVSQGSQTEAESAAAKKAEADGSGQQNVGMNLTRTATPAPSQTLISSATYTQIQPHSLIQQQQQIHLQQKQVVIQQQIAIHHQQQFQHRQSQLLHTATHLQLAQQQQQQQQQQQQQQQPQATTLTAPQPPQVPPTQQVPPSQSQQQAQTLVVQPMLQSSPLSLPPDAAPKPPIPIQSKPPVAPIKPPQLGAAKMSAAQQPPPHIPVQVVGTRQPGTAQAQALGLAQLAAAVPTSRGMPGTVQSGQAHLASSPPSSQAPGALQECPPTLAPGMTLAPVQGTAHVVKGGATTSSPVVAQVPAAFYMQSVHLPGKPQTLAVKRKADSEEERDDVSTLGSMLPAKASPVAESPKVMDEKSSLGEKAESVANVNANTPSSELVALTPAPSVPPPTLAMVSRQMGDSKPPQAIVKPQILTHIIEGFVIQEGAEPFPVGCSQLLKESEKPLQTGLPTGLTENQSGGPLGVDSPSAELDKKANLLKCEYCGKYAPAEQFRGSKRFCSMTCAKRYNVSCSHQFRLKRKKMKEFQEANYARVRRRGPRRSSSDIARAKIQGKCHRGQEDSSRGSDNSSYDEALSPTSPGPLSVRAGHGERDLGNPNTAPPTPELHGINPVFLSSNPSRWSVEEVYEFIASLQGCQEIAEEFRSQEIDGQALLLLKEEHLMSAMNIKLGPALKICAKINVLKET
# UniProt Q9Y570, sequence (Q9Y570 whole entry, looked up): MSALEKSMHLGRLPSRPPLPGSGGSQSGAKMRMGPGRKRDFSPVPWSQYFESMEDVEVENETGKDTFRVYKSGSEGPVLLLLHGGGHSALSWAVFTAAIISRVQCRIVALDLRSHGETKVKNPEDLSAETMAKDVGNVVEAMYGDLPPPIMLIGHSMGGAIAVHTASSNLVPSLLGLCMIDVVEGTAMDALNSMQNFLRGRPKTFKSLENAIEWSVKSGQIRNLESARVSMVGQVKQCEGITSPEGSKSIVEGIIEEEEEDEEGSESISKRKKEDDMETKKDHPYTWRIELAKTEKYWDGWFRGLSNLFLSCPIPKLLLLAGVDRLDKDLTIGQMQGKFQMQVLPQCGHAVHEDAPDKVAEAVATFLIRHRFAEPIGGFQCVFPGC
# UniProt P60673, sequence (P60673 whole entry, looked up): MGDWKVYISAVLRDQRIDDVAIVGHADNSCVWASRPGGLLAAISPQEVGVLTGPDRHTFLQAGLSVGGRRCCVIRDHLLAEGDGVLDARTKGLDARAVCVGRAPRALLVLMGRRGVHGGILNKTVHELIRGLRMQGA
# UniProt Q16378, sequence (Q16378 whole entry, looked up): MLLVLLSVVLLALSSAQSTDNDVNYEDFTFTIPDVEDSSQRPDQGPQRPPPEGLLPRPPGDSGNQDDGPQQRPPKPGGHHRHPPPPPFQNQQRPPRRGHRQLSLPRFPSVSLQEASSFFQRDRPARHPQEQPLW
# UniProt O14668, sequence (O14668 whole entry, looked up): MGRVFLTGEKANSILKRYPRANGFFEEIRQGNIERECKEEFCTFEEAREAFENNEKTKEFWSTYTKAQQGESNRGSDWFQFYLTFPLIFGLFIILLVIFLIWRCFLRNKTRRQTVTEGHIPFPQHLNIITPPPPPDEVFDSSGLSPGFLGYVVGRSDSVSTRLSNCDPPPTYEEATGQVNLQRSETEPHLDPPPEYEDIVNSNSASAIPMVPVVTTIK
# UniProt O75928, sequence (O75928 whole entry, looked up): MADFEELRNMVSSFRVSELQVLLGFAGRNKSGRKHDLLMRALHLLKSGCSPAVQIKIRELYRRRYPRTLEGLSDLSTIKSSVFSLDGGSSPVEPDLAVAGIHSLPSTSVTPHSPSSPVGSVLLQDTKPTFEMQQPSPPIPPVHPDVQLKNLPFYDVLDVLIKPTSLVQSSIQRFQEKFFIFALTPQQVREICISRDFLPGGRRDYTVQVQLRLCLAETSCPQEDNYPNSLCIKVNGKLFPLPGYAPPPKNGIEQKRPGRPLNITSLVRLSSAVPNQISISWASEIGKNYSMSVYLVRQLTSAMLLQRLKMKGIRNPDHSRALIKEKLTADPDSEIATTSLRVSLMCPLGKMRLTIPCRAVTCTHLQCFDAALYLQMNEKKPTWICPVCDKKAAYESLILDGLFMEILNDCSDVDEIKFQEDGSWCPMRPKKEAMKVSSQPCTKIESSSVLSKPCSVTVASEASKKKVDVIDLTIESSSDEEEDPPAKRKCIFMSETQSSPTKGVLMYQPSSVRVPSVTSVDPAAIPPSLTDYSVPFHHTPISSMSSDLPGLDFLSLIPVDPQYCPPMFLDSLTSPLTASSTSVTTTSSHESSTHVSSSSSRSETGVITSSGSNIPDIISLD
Target,log2 fold change (ibrutinib),log2 fold change [1],log2 fold change (ralimetinib),log2 fold change [2],log2 fold change [3],log2 fold change [4],log2 fold change [5],log2 fold change [6],log2 fold change (vemurafenib),log2 fold change [7],log2 fold change (barasertib),log2 fold change [8],log2 fold change (volasertib),log2 fold change [9],log2 fold change [10],log2 fold change [11],log2 fold change (saracatinib),log2 fold change [12],log2 fold change [13],log2 fold change (sotrastaurin)
PPP1R14C (UniProt Q8TAE6),0.067,0.007,0.057,0.042,-0.028,-0.097,-0.123,0.068,-0.183,0.008,0.002,-0.084,0.037,0.072,-0.217,0.017,-0.022,–,–,–
PHF14 (UniProt O94880),-0.014,0.03,-0.024,-0.055,0.454 (active),-0.003,-0.042,-0.128,0.079,-0.127,-0.046,0.341,0.004,-0.02,–,–,-0.047,–,–,–
PPM1H (UniProt Q9ULR3),0.058,-0.032,-0.008,-0.035,–,-0.028,-0.007,0.02,0.066,-0.001,0,0.103,0.025,0,-0.079,0.041,-0.062,0.019,0.048,0.022
PPIC (UniProt P45877),0.278,–,-0.17,0.057,-0.139,0.138,0.05,–,-0.009,–,0.203,–,–,0.078,-0.112,0.124,-0.004,-0.021,0.102,-0.453 (active)
PNPLA4 (UniProt P41247),–,–,0.14,-0.099,–,-0.116,0.046,–,0.098,–,–,0.002,–,-0.111,0.165,0.414,0.009,–,-0.052,-0.013
PIK3CG (UniProt P48736),-0.017,–,0.02,-0.047,-0.054,-0.071,0.01,–,0.028,–,0.046,0.004,–,0.006,-0.276 (active),0.289 (active),0.028,-0.027,-0.025,0.051
PFN3 (UniProt P60673),–,0.042,–,–,-0.02,–,–,-0.02,0.059,0,–,0.112,0.056,–,-0.706 (active),0.109,–,–,-0.03,0.042
PFN1 (UniProt I3L3D5),-0.045,-0.053,0.045,-0.033,-0.013,–,0,0.031,–,-0.142,0.241,-0.01,-0.107,-0.067,0.924 (active),-0.135,–,–,–,–
PHC1 (UniProt P78364),0.027,–,–,–,0.044,-0.117,–,–,0.042,–,0.034,0.097,–,–,–,–,0.066,–,0.443 (active),-0.354
PRRG1 (UniProt O14668),–,–,0.081,0.072,–,–,-0.033,–,–,–,–,–,–,0.052,–,–,–,–,–,–
PPME1 (UniProt Q9Y570),-0.038,-0.072,–,–,–,-0.018,–,-0.077,–,-0.042,0.026,0.104,-0.012,–,–,–,-0.043,-0.238,–,–
"PDIA4, A0A499FI48",–,–,–,–,–,-0.017,–,–,–,–,–,–,–,–,1.69 (active),-0.33,0.03,–,-0.066,-0.048
PPP1R12B isoform 6 (UniProt O60237),0.019,-0.112,0.01,-0.251,–,0.106,-0.012,-0.194,0.08,0.036,-0.046,0.133,-0.029,-0.209,–,–,-0.047,0.095,0.142,-0.057
PCBP2 (UniProt F8W0G4),-0.27,–,-0.061,-0.282,-0.045,-0.083,0.049,–,0.121,–,0.035,-0.253,–,-0.066,–,–,0.005,-0.175,–,–
"PPT2, A0A140T9Y1",–,–,–,–,-0.142,–,–,–,–,–,–,–,–,–,–,–,–,–,–,–
POLR2F (UniProt U3KPV3),–,–,–,–,–,0.223,–,–,–,–,–,0.13,–,–,–,–,-0.051,–,–,–
PDE4DIP (UniProt E9PS60),–,–,–,–,-0.113,0.076,–,–,-0.014,–,–,0.017,–,–,-0.942 (active),0.153,0.067,0.037,0.234,0.137
PPP2CA (UniProt E7ESG8),–,–,–,–,0.239,–,–,–,–,–,–,–,–,–,–,–,–,–,–,–
PREP (UniProt H0Y5Y0),–,-0.051,–,–,–,–,–,0.029,–,0.019,–,–,0.079,–,0.678,-0.144,–,–,–,–
PHOSPHO2 (UniProt C9JD35),–,–,–,–,–,–,–,–,–,–,–,-0.432,–,–,–,–,–,–,0.09,-0.027
PTK2 isoform 2 (UniProt Q05397),0.173,-0.047,–,–,–,-0.138,–,-0.053,–,-0.101,0.05,-0.076,-0.387,–,–,–,-0.063,-0.002,–,–
PIAS2 (UniProt O75928),–,–,0.019,0.006,0.039,0.052,-0.002,–,-0.263,–,–,-0.026,–,0.003,–,–,0.044,-0.017,-0.001,-0.033
PCLAF (UniProt Q15004),0.025,–,0.035,-0.014,0.003,-0.041,-0.005,–,-0.016,–,-0.068,0.057,–,-0.033,-0.067,0.121,-0.013,-0.011,0.034,0.011
PRR4 (UniProt Q16378),–,-0.009,-0.188,0.305,1.73,–,0.1,-0.23,0.367,0.038,–,-0.21,-0.046,-0.005,0.358,-1.21 (active),–,1.86,–,–
PYGO2 (UniProt Q9BRQ0),0.064,–,0.151,-0.122,0.005,0.044,-0.061,–,–,–,0.036,-0.106,–,0,-0.044,0.042,0.07,-0.001,0.011,-0.022
